The list is not random: actives were taken first. Their share in the collection is about 3.8%.
HSF1 inhib = HSF1 inhibition. NIH3T3-HGL HSE-luciferase, MG132-induced, luminescence 8 h; hits give low values. activity change, negative = inhibition, % at 7.5 µM (by protocol). 300,000 compounds, 0.77% hits. AID 2098;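 active = more than half of replicate wells show activity change below -50%, luminescence cut by over half; inconclusive = some wells, but at most half, below -50%; inactive = no replicate well below -50%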;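 note: luciferase reports HSF-1 transcriptional activity via heat shock element; 0% = median of DMSO wells and -100% = zero luminescence signal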
HSP90 refold inh = blocks HSP90-mediated luciferase refolding in reticulocyte lysate | Rabbit reticulocyte lysate, luciferase refolding luminescence, 3 h | inhibition, % at 5.6 µM | 290,000 compounds, 0.91% hits | AID 1789;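 active = inhibition above the screen-wide mean plus 3 SD, computed separately per campaign, cut at about 16% in these data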;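 note: 0% = DMSO wells and 100% = 60 µM geldanamycin wells; inhibitors lower the luminescence because luciferase stays unfolded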
p-CIP stab down = compounds decreasing mouse p/CIP protein stability. F442A p/CIP-EGFP cells, EGFP fluorescence, 16 h. decrease of EGFP signal, % at 10 µM. 290,000 compounds, 0.01% hits. AID 1984;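 active = EGFP signal decrease of at least 30% at 10 µM or well 3 SD below plate mean, unless failing retest; inactive = the rest, including hits failing retest or dose response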
Target sequence (Q05BA5 1-1403): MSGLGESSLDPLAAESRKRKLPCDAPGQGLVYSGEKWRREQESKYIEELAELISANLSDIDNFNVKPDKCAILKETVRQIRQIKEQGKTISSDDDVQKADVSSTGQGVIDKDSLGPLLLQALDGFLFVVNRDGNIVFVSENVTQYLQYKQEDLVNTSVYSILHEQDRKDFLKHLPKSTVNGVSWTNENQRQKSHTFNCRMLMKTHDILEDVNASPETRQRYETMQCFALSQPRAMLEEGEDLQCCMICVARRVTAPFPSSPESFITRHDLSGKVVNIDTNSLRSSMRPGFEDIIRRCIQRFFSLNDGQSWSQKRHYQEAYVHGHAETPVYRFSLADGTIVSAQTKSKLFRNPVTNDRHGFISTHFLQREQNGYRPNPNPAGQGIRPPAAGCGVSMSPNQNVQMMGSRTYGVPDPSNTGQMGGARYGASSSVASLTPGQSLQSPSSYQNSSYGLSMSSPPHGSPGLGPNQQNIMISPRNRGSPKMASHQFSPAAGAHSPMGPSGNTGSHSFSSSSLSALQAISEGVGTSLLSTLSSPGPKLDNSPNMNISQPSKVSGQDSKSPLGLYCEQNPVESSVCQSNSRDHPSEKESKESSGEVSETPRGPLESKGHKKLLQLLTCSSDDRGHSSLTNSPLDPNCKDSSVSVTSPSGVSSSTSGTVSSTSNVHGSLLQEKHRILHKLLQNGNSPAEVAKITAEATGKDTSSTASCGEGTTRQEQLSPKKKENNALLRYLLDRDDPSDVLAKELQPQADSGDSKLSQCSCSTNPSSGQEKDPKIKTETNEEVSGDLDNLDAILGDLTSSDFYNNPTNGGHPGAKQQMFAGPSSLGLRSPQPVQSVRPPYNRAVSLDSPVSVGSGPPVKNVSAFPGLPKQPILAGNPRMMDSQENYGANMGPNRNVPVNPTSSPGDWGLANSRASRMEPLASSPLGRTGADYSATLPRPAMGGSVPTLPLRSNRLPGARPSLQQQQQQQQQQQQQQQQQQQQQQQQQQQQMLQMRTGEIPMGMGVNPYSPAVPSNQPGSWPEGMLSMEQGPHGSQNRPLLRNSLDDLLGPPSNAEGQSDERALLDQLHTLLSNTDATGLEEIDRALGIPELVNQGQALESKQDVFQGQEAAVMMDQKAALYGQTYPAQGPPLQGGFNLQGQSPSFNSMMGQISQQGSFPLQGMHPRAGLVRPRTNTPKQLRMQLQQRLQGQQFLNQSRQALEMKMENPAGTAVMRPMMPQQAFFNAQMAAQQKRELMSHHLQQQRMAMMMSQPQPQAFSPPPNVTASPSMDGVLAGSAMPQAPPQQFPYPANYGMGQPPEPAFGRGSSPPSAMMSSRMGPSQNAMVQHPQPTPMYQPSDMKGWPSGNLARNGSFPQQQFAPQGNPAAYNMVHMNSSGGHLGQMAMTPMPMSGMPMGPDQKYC
HSF1 activator = increases HSF-1 driven luciferase reporter signal. NIH3T3-HGL HSF-1 luciferase reporter, MG132, 8 h; 100% = twice DMSO control signal. activation, % at 9 µM. 300,000 compounds, 1.7% hits. AID 504408;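 active = mean replicate activation of at least 50% with a set share of replicates each reaching 50%; inconclusive = only one of those two conditions met; inactive = mean below 50% and too few replicates reaching it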;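 note: 0% = median of the neutral control wells and 100% = twice that signal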
NALP1 inh = blocks the NALP1 inflammasome reconstituted in yeast | AID 2071 | 280,000 compounds, 0.61% hits | S. cerevisiae NALP1/ASC/caspase-1 growth, X-gal OD620, 72 h | inhibition, % at 10 µM; in the data active = inhibition mostly above about 24%, no sharp cut-off; inactive = mostly below about 32%
Hsp70 activator = Hsp70 transcriptional activation, primary screen; 200,000 compounds, 0.04% hits; HeLa Hsp70 promoter luciferase reporter, luminescence; scaled: vehicle 0, proteasome-inhibitor control 100%; activation, % at 10 µM;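 active = activation above the mean across all tested compounds plus 3 SD, cutoff set per campaign, cut at about 5.5% in these data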;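 note: 100% = MG132 at 30 µM as the positive control and 0% = DMSO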
* hit, by the source's call; ? = inconclusive; . = no result shown.

SMILES	HSF1 inhib	HSP90 refold inh	p-CIP stab down	HSF1 activator	NALP1 inh	Hsp70 activator
CN(C)C(=O)c1cc(C(=O)c2ccc(C(F)(F)F)cc2)c[nH]1	11.3	-1.9	-0.9	11.0	15.7	.
COc1ccc(CCNC(=O)c2ccc(OCC(=O)N3CCOCC3)c(OC)c2)cc1	-3.4	.	.	-6.9	.	.
CCCOC(=O)c1ccc(Oc2cn[nH]c2-c2ccc(O)cc2O)cc1	13.5	-2.5	0.2	51.9*	12.1	.
Cc1ccc(C(CNC(=O)c2ccc(Br)o2)N2CCN(C)CC2)cc1 (stereo not drawn)	-0.3	.	.	13.5	.	.
Cc1ccc(CSCCNC(=O)CSCc2ccc([N+](=O)[O-])cc2)cc1	6.3	-0.8	-4.4	11.5	48.2*	0.1
CCc1nc(SCC(=O)c2cccs2)c2oc3ccccc3c2n1	12.4	6.5	-9.0	65.9*	-2.8	-0.4
COc1ccc(N(C(=O)CCl)C(C(=O)NCCc2ccccc2)c2cccs2)cc1Cl (stereo not drawn)	14.0	1.0	7.5	17.6	27.6	-0.5
COc1cccc(N2CCN(S(=O)(=O)c3cc4c(cc3C)N(C)CCO4)CC2)c1	34.4	1.6	-1.8	54.7*	7.1	.
Cc1ccc(S(=O)(=O)N2CCN(C(=O)c3c(-c4ccccc4)noc3C)CC2)cc1C	-2.0	-0.8	-2.7	4.8	-16.3	.
O=C(c1cccc(F)c1)N1CCN(S(=O)(=O)Cc2ccccc2)CC1	2.1	-5.3	3.8	1.8	.	.
O=C(CSC1=N/C(=C/c2ccco2)C(=O)N1c1ccc(OC(F)F)cc1)NC1CCS(=O)(=O)C1 (stereo not drawn)	26.0	5.6	8.3	63.7*	-9.3	-0.3
Cc1nnc(SCCOc2ccccc2)s1	-26.6	3.9	4.1	-43.0	-2.8	0.0
O=C(O)CSc1c(-c2ccccc2)[nH]c2ccccc12	34.1	-3.0	-2.0	70.1*	-2.4	-0.3
O=C(Nc1ccccc1C(=O)N1CCCC1)c1ncoc1-c1cccc(Cl)c1	22.1	1.5	-0.5	61.6*	1.0	.
COC(=O)c1cc(NC(=O)c2ccccc2)c(=O)oc1C/C=N\OCc1ccc(Cl)cc1Cl	13.2	1.0	10.7	12.6	42.5*	-0.3
Cc1ccc(C2=NN(C(=O)CNCCO)C(c3cccs3)C2)cc1 (stereo not drawn)	17.3	-4.2	12.0	39.6	18.4	.
CC1OC(Nc2cccc3ccccc23)C(O)C(O)C1O (stereo not drawn)	-96.2*	1.2	-6.8	-96.1	16.5	-0.3
Cc1ccc(C2CN=NC23CCc2ccccc2C3=O)cc1 (stereo not drawn)	5.3	16.8*	1.6	11.9	37.0*	-0.2
Cc1ccc(S(=O)(=O)N(CC(=O)N2CCc3ccccc3C2)c2ccc(Cl)c(Cl)c2)cc1	-87.6*	-1.0	4.0	-90.6	12.7	-0.4
c1ccn(-c2ccc(N3CCOCC3)cc2)c1	-62.5*	-5.6	-9.1	-68.5	-154.2	0.1
O=C(NN1C(=O)C2C(C1=O)C1C=CC2C12CC2)c1ccc(Cl)cc1 (stereo not drawn)	23.7	3.3	-13.1	65.3*	8.4	.
O=C(NCCc1ccc(O)c(O)c1)C1COc2ccccc2O1 (stereo not drawn)	70.9	-7.8	-9.0	120.8*	2.0	.
O=C(NCc1ccco1)C1CCCN(S(=O)(=O)c2cccc3nsnc23)C1 (stereo not drawn)	-0.7	3.0	-8.7	-20.1	12.4	-0.3
CC(O)CNc1nc(NCc2ccccc2)c2cnn(C)c2n1 (stereo not drawn)	-14.2	-4.3	1.8	-16.4	26.7	.
COc1cccc(N(CC(=O)N2CCN(C)CC2)S(=O)(=O)c2ccc(C)cc2)c1	-85.1*	-2.9	-11.4	-88.1	-11.7	0.0
SMILES	HSF1 inhib	HSP90 refold inh	p-CIP stab down	HSF1 activator	NALP1 inh	Hsp70 activator
Cc1ccccc1Nc1nnc(SCC(=O)c2ccc(O)cc2O)s1	8.4	-2.8	-5.7	-5.1	11.1	.
COc1ccc(-n2cc(-c3ccccc3)c3c(N4CCOCC4)ncnc32)cc1	-30.7	-2.3	12.3	-44.8	11.4	-0.3
O=C(/C=C/c1ccc(F)cc1)NC(=S)NC1CCCCC1	1.2	-0.2	12.2	0.8	.	.
O=C(CSc1nccc(=O)[nH]1)NCc1ccco1	-0.8	0.5	-10.0	-9.9	43.2*	.
CNC(=O)COC(=O)c1cccc(S(=O)(=O)N2CCN(c3ccc(F)cc3)CC2)c1	-4.6	-0.7	-12.7	-8.9	2.0	.
O=C(N/N=C/c1ccc(-c2ccccc2Cl)o1)c1ccccc1	5.6	3.7	-1.9	36.8	4.2	0.1
CCc1cc2c(Sc3nc4ccccc4s3)ncnc2s1	62.3	0.1	0.1	98.8*	11.7	0.8
CCc1nc(SCC(=O)NCCc2ccccc2)c2oc3ccccc3c2n1	-4.8	-4.0	-5.7	12.7	5.3	-0.3
C/C(N)=C(/C#N)C(=O)CSc1nnc(Nc2ccccc2)s1	29.7	3.4	17.5	55.3*	4.6	0.2
COCC(C)NC(=O)c1noc2c1CCc1cc(OC)ccc1-2 (stereo not drawn)	49.3	2.6	-0.5	71.3*	17.4	0.0
O=C(CNC(=O)c1ccc(-c2ccccc2)cc1)OCc1ccc(Br)cc1	-3.1	-3.8	-9.3	-2.7	38.2	0.1
CCCCCOc1ccc(Br)cc1CSC(=N)N	-3.4	3.8	-2.7	-19.2	52.3*	-0.4
Cc1ccc(C)c(N2CCN(C(=O)c3nn(C)c4c3CS(=O)(=O)c3ccccc3-4)CC2)c1	-2.6	1.1	-7.3	-10.4	11.9	.
O=C(CS(=O)(=O)c1ccccc1)c1cc2ccccc2oc1=O	37.1	3.9	-12.1	56.9*	7.8	.
Cc1ccc(-n2nc3c(=O)n(CCCC(=O)N4CCC(C)CC4)nc(C)c3c2C)cc1	-3.2	0.9	-8.5	7.3	19.1	.
CCOC(=O)c1c(C)nc2c(C)cccn12	-89.2*	0.6	-13.1	-91.7	18.0	0.6
COc1ccc(/C=N\Nc2ccc([N+](=O)[O-])cc2[N+](=O)[O-])c(C(=O)O)c1OC	-1.9	-1.8	-20.8	17.9	19.5	.
Cc1cc(NC(=O)CSc2nc(C(C)(C)C)nc3ccccc23)no1	.	1.6	-7.8	.	2.0	0.1
C/C=C/C(=O)Nc1cccc(C2=NOC3(C2)C[C@H](C(N)=O)N(C(=O)c2ccccc2C(=O)c2ccccc2)C3)c1 (stereo partly drawn)	-3.1	.	1.8	-7.0	-2.1	.
C/C(=C\c1ccccc1)CN1CCC(C(=O)N2CCCC(C)C2)CC1 (stereo not drawn)	-5.5	-0.8	-11.7	-3.3	22.7	0.1
COc1ccc(O)c(CN2CCC(n3nccc3NC(=O)C3CCCC3)CC2)c1	-5.3	1.0	0.8	1.2	10.2	.
CS(=O)(=O)N(Cc1ccc(Cl)cc1)c1ccc(C(=O)NCCC2=CCCCC2)cc1	16.8	4.1	-11.2	3.7	24.6	-0.5
Cc1ccc(C2=NN(S(C)(=O)=O)C(c3ccc4nccnc4c3)C2)cc1 (stereo not drawn)	-9.9	-2.7	4.9	-27.1	11.0	-0.2
Oc1ccc(Cl)cc1-c1cc(-c2ccco2)[nH]n1	77.4	-1.3	6.1	139.8*	18.8	-0.1
COc1ccccc1C(=O)C1CCCN(C(=O)c2ccccc2C(C)=O)C1 (stereo not drawn)	10.0	0.2	7.0	23.0	27.4*	.
Cc1c(CC(=O)O)c(=O)oc2cc(OCc3ccc(Br)cc3)ccc12	-5.4	16.9*	4.0	8.0	6.8	.
CC[C@@H](C)[C@H](NC(=O)Cc1c(C)c2cc3c(C)c(C)oc3c(C)c2oc1=O)C(=O)O	-69.8*	1.0	9.7	-75.7	-3.0	.
